Assay outcomes from PubChem.
SARS PLpro yeast: SARS-CoV PLP inhibition in yeast | S. cerevisiae expressing SARS-CoV PLpro, growth rescue | Potency, µM (highest dose often 32.9 µM), without a hit: top-dose activity, positive = growth rescue, usual class: activators | 330,000 tested, 0.19% active; calls by dose curve; also: 0% is about no effect; nearly all actives have a fitted effect of over 55% in size
AMA1-RON2 inh: AMA1-RON2 (P. falciparum) interaction inhibition; AlphaScreen AMA1-biotinylated RON2 peptide binding; 360,000 tested, 0.2% active; AID 720542; Potency, µM (highest dose often 58.2 µM), inactives show top-dose activity change, negative = inhibition, most hits filed as inhibitors;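 also: 0% = vehicle wells and -100% = peptide control; nearly all actives have a fitted effect of over 45% in size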
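AMA1 (3D7) with his tag at 25 nM final met compounds first, then biotinylated RON2 peptide at 25 nM; detection used donor plus acceptor beads, 10 µg/mL apiece, read by AlphaScreen after 30 min at room temperature.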
Pf growth 48h: P. falciparum growth inhibition at 48 hours (one generation); P. falciparum luciferase growth in erythrocytes, 48 h; Potency, µM (series often up to 28.7 µM), without a hit: top-dose activity change, negative = inhibition, hits mostly inhibitors; 310,000 tested, 5.9% active; also: % is scaled to controls: 0 for no effect and ±100 for the full control effect
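Erythrocytes infected with P. falciparum carrying an integrated firefly luciferase reporter (2% hematocrit, 0.1% parasitemia final) were exposed to compounds in RPMI 1640 with 0.5% Albumax at 37 C, 5% CO2. Growth inhibition was scored as reduced luminescence.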
HCV inhibitor: blocks hepatitis C virus. AID 651820. Potency, µM (series often up to 41.8 µM), for inactives: at the top dose activity change, negative = inhibition, most hits filed as inhibitors. 340,000 tested, 3.4% active. Huh7.5.1 HCVcc-Cre infection, luciferase reporter, 44 h; also: % is scaled to controls: 0 for no effect and ±100 for the full control effect
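Whole-lifecycle infectious HCVcc-Cre system; cells 1,000/well, compound then virus (~0.5 moi) added 4 h after plating, 44 h culture. Luciferase read 15 sec following 15 min substrate incubation, room temp.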
NS1 function inh: blocks influenza NS1 protein function. 270,000 tested, 0.4% active. Potency, µM (doses to about 46.1 µM), for the others: top-dose activity, positive = more growth. AID 2326; calls by dose curve; also: actives are rising curves; nearly all actives have a fitted effect of over 50% in size
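In this qHTS, NS1 from influenza A is expressed in budding yeast, where it slows growth. Cells are switched from glucose to 2% galactose medium (pH 6.0, -URA), treated with compound, and growth recovery is read at OD600.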
Pf growth 96h: P. falciparum growth inhibition at 96 hour, primary screen for plastid delayed-death inhibitors. P. falciparum luciferase reporter growth, 96 h. Potency, µM (titrated, usually from 28.7 µM), for inactives: at the highest dose activity change, negative = inhibition, actives largely listed as inhibitors. 320,000 tested, 6.9% active. AID 504834; also: % is scaled to controls: 0 for no effect and ±100 for the full control effect
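Erythrocytes infected with luciferase-expressing P. falciparum were dispensed at 2% hematocrit and 0.05% parasitemia (final), then incubated with compounds 96 hours at 37 C in 5% CO2. Luminescence after detection reagent addition reported growth.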
* marks the source's active call; other numbers are inactive results; i = inactive; u = inconclusive; x = no result given; [ ] = dose if it differs, or a comment. In the library only some 12% were active in any assay of this set; here they are far more common. Unless noted, calls follow the shape of the dose curve; as a rule, active = well fitted curve in the direction sought with a large enough effect; inconclusive = small, poorly fitted or top-dose-only effect, or another doubt; inactive = no such curve, though single readings can be large; an effect the other way counts as inactive or inconclusive. Potency is read from the fitted curve at half-maximal effect.

SMILES | SARS PLpro yeast | AMA1-RON2 inh | Pf growth 48h | HCV inhibitor | NS1 function inh | Pf growth 96h
CCOC(=O)/C(=N\Nc1cc(Cl)ccc1Cl)N1CCN(CC)CC1 | -12.2% | -5.3% | u | u | -17.4% | 3.29µM*
Cn1/c(=N\NC(=O)c2ccccc2Cl)sc2ccccc21 | 1.2% | u | 177.6% | 7.3% | x | u
COc1ccc(S(=O)(=O)N2CCN(C(=O)c3ccc4ccccc4n3)CC2)cc1 | -3.3% | -11.3% | u | 16.5% | x | u
CN1CCc2c(sc(NC(=O)C3CCCN3S(=O)(=O)c3ccc(Cl)s3)c2C(N)=O)C1 (centres undefined) | 5.0% | -8.4% | u | -24.4% | x | u
CC(C)Cn1c(N)c(C(=O)COC(=O)CC23CC4CC(CC(C4)C2)C3)c(=O)n(C)c1=O | -16.3% | -7.5% | x | 6.31µM* | 26.0% | u
COc1cccc(-c2cc(C(=O)O)no2)c1 | -6.6% | -3.5% | x | 15.8% | 8.3% | 25.9%
CCN1C(=O)/C(=C/N(C)c2ccccc2)OC1=S | -3.8% | 4.2% | 45.9% | -29.3% | -32.1% | -6.4%
O=C(N/N=C/c1ccncc1)c1cccc(NC(=O)c2ccc(Cl)cc2)c1 | -16.0% | -12.8% | 13.1µM* | -24.5% | 5.2% | u
COc1cccc(OC)c1C1=CC(=O)C[C@H](c2ccc3c(c2)OCO3)C1 | 0.4% | -29.6% | u | u | x | u
COC(=O)C1=C(c2ccc3ccccc3c2)C[C@@H]2CC[C@H]1N2C(=O)N1CCC(O)CC1 | -9.3% | 1.7% | u | 1.5% | x | -11.7%
O=C(Nc1cc(Sc2ccccn2)cc([N+](=O)[O-])c1)c1ccc(Cl)cc1 | 6.8% | -20.9% | u | 10µM* | 3.7% | u
O=C(c1cc(C2CCCCN2C(=O)OCCF)on1)N1CCOCC1 (centres undefined) | x | 8.0% | x | x | x | x
COc1ccc2[nH]c(=O)c(CN(CCCN(C)C)C(=O)Nc3ccc(F)cc3)cc2c1 | -1.7% | -1.1% | 13.1µM* | u | u | 53.8%
COc1ccc(N(C(=O)c2snc(C(N)=O)c2N)C(C(=O)NC2CCCC2)c2cc(OC)ccc2OC)c(OC)c1 (centres undefined) | 1.2% | 11.5% | 1.85µM* | u | -0.9% | -9.7%
CN(c1ccccc1)S(=O)(=O)c1cccc(NC(=O)COc2ccccc2)c1 | -5.6% | -3.1% | u | 10µM* | x | u
CCn1c(=O)c(C(=O)NCCN2CCCCC2)c(O)c2ccccc21 | -0.1% | 0.0% | 8.28µM* | u | -4.1% | 0.0%
COc1ccc(NC(=O)N2CCCC(C(=O)NCCc3ccccc3)C2)cc1 (centres undefined) | u | -0.9% | 20.3% | 1.8% | -5.1% | -16.1%
CN(c1ccccc1)S(=O)(=O)c1cccc(NC(=O)CCNC(=O)c2ccc(Cl)cc2)c1 | -3.0% | -2.0% | u | u | x | u
O=C(Cn1nnc(-c2cccs2)n1)NNC(=O)c1ccccc1Cl | -1.4% | 71.5% | 33.7% | 8.2% | 0.1% | 17.8%
Cc1ccc(C(=O)NCCc2ccc(F)cc2)s1 | -1.3% | -27.6% | i | -12.9% | x | u
CC(C)Nc1nc(NNc2nc(Cl)nc(NC(C)(C)C)n2)nc(NC(C)C)n1 | 1.1% | 93.5% | u | -25.7% | -4.9% | 13.1µM*
Cc1ccc(-n2c(SCC(=O)Nc3cccc(S(=O)(=O)NC4=NCCCCC4)c3)nc3ccccc3c2=O)cc1C | -3.9% | -6.3% | u | 23.3% | 9.0% | u
O=C1c2cccc3cc([N+](=O)[O-])cc(c23)C(=O)N1/N=C/c1ccc(O)cc1O | -6.5% | 74.2% | 11.7µM* | u | -31.5% | u
COc1ccc(N2CCn3c2nc2c3c(=O)n(CCc3ccccc3)c(=O)n2C)c(OC)c1 | -1.6% | x | -5.7% | x | 1.1% | 11.7µM*
Cc1cc(Br)ccc1NC(=O)CN(C)C(=O)C1CCN(c2ncnc3sc(C)c(C)c23)CC1 | x | -15.3% | x | 10µM* | x | x
SMILES | SARS PLpro yeast | AMA1-RON2 inh | Pf growth 48h | HCV inhibitor | NS1 function inh | Pf growth 96h
CCOc1cc(/C=C(\C#N)C(N)=O)ccc1OS(=O)(=O)c1ccccc1 | -27.6% | -5.5% | 3.3% | 6.8% | -39.5% | -11.1%
CCCOC(=O)[C@@H]1[C@@H](C(=O)O)[C@H]2CC[C@@H]1O2 | x | x | x | x | -1.0% | x
CC(=O)Oc1c(-c2ccco2)oc2ccccc2c1=O | -3.1% | -0.7% | 8.8% | u | x | 21.6%
N#Cc1ccccc1S(=O)(=O)N1CCC(C(=O)NCc2ccccc2CN2CCCC2)CC1 | -1.0% | 1.1% | u | -10.2% | x | 6.57µM*
COc1ccccc1/C=C/C(=O)OCC(=O)N1CCc2ccccc21 | 1.4% | 0.9% | -22.4% | 7.9% | x | -16.2%
Cc1ccc(-c2cc(C(F)F)n3ncc(C(=O)Nc4ccc(S(=O)(=O)Nc5ccccc5C)cc4)c3n2)cc1 | 0.4% | -3.9% | 1.85µM* | u | 4.6% | 14.7µM*
CCCOc1nc(N)c(C#N)c(-c2ccccc2F)c1C#N | -1.9% | -4.5% | 5.4% | 35.5µM* | -8.1% | -27.1%
Cn1nnc2cc(NC(=O)Nc3ccccc3F)ccc21 | x | 8.8% | x | x | x | x
Fc1cccc(NCCc2c[nH]c3ccccc23)n1 | -2.6% | u | 20.8% | u | -7.1% | 35.0%
Cc1noc(C)c1COC(=O)c1cc2c3ccccc3n(C)c2s1 | u | 0.0% | u | 11.2µM* | -69.2% | u
COc1cc(C(=O)Oc2c(CN3CCOCC3)cc(Cl)c3cccnc23)cc(OC)c1OC | u | -71.7% | x | u | -72.5% | u
Cc1ccc(Cl)cc1N1CCN(Cc2nnnn2Cc2ccco2)CC1 | 0.7% | -11.6% | 8.2% | -7.7% | -55.0% | 8.28µM*
Cn1c(N)c(C(=O)COC(=O)CNC(=O)c2ccccc2F)c(=O)n(C)c1=O | -3.4% | -17.8% | x | -6.3% | x | x
CN(C)CC/C=C1/c2ccccc2COc2ccccc21 | -0.3% | x | x | x | x | x
C=CC(=O)NCCCc1cc(C(C)(C)C)c(O)c(C(C)(C)C)c1 | -21.1% | 0.1% | 11.7µM* | u | -7.6% | 0.0%
O=C(Nc1nnc(SCCN2CCOCC2)s1)C1CC(=O)N(c2ccccc2)C1 (centres undefined) | 22.3% | -1.1% | -22.7% | 23.5% | -0.3% | u
C/C(=N\NC(=O)c1cc(C(C)(C)C)[nH]n1)C12CC3CC(CC(C3)C1)C2 | -0.2% | 71.9% | 2.62µM* | 6.4% | 0.3% | 51.4%
COc1ccc(SCCN2CC[C@@H](NC(=O)OCc3ccccc3)CCC2=O)cc1 | -6.0% | -1.5% | u | u | x | u
COc1ccc(N2CCN(c3ccc4nnc(CCC(=O)Nc5ccc(C)cc5)n4n3)CC2)cc1 | 5.1% | -3.8% | u | -0.4% | 18.9% | u
CCOC(CCNC(=O)CCC(=O)Nc1ccc2nc(N3CCN(C)CC3)cc(C)c2c1)OCC | 0.4% | 11.3% | -14.2% | -6.7% | -3.8% | u
